Common to all, as to assay: DAPPL (digital affinity profiling via proximity ligation, sequencing); 10 mM Tris-HCl pH 7.5, 50 mM NaCl, 1 mM DTT, 4% glycerol, room temperature, 30 min; GST-TFs on glutathione beads, 16-mer random dsDNA library, 0.1% formaldehyde crosslink after washing; high values mean tight binding
What all share (details): protein: recombinant; tags: N-terminal GST; dsDNA, one strand shown

One assay deals with T1, FLI1 (Homo sapiens, UniProt Q01543 1-452).
T1 sequence: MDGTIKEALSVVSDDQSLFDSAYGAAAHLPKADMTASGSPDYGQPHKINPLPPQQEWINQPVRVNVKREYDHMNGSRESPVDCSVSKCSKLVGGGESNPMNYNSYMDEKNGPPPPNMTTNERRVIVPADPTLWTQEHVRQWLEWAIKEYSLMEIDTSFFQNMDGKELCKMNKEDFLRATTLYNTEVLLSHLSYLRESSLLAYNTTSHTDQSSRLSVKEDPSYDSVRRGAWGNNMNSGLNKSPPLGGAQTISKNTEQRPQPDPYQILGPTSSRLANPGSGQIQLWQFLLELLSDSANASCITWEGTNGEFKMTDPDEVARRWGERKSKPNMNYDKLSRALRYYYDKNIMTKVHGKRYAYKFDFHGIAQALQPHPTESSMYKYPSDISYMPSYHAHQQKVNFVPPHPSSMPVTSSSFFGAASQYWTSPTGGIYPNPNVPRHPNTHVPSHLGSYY
The method, boiled down: (§1)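 After expression in yeast as GST fusions, human transcription factors were bound to glutathione beads, DNA-barcoded and mixed with a tag-only sample. The pools were incubated with 200 nmole of a 16-mer random double-stranded DNA library in Tris/NaCl/DTT/glycerol buffer (30 min, room temperature), washed and crosslinked with 0.1% formaldehyde. Proximity ligation with BsaI/T4 ligase ran for 1 h at 37 °C, before PCR amplification and sequencing on an Illumina NextSeq500. Binding signal is a hexamer's read frequency for a factor divided by its frequency for the tag-only sample.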

The next assay deals with T2, ELK1 (Homo sapiens, UniProt P19419 1-428).
T2 sequence: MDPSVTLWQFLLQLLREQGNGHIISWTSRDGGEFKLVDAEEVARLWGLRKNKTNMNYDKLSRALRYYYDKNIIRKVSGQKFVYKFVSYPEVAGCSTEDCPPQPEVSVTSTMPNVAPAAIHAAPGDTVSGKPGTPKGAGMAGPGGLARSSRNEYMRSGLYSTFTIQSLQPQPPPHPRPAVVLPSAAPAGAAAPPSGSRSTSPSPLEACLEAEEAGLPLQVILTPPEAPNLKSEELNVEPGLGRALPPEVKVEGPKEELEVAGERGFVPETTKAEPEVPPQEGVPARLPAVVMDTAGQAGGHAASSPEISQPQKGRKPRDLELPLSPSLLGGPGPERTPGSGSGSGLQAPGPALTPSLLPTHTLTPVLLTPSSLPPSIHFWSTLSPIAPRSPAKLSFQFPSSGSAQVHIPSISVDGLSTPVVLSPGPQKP
The method, boiled down: as §1

For the next assay, the target named is T3, GABPA (Homo sapiens, UniProt Q06546 1-454).
T3 sequence: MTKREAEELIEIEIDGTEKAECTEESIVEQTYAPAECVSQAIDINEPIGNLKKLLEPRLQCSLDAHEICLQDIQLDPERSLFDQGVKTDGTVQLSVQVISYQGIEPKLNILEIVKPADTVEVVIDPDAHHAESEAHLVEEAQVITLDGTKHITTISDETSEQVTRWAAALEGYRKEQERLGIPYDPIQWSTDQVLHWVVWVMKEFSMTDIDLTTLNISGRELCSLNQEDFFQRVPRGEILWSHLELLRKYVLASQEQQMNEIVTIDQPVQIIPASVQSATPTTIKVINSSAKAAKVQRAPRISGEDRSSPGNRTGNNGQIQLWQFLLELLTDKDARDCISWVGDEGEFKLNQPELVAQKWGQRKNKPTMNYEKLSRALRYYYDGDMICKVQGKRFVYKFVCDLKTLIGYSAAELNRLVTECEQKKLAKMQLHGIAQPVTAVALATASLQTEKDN
The method, boiled down:
as §1

In another assay the target is T4, ERG (Homo sapiens, UniProt P11308 1-479).
T4 sequence: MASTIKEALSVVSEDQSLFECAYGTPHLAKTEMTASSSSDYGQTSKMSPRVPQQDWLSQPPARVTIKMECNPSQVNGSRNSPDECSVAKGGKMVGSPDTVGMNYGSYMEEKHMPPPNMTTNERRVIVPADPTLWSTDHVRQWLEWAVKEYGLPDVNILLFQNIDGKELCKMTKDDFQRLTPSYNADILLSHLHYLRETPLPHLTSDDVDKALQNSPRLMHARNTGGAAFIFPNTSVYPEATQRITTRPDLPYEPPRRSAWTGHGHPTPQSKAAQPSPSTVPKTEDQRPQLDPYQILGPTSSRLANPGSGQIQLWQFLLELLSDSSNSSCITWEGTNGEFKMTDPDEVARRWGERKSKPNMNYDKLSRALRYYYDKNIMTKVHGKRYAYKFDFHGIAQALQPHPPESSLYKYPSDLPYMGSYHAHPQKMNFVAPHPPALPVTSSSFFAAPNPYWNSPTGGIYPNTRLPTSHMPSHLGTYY
The essentials: as §1

A further assay concerns the target ELF1 (Homo sapiens, UniProt P32519 1-619). The method, boiled down: as §1
The target of another assay is T5, EHF (Homo sapiens, UniProt Q9NZC4 1-300).
T5 sequence: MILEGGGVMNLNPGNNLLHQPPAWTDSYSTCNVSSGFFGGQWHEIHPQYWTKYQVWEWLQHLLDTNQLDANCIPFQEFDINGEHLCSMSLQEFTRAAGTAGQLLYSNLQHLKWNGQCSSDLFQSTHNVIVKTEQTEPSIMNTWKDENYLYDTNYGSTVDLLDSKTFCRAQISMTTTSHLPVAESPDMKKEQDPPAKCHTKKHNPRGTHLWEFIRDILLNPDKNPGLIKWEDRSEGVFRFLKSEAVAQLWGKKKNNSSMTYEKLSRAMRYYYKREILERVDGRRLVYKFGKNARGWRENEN
The method, boiled down:
as §1

For the next assay, the target named is SPI1 (Homo sapiens, UniProt P17947 1-270). The method, boiled down: as §1
The target of another assay is SPIB (Homo sapiens, UniProt Q01892 1-262). The method, boiled down: as §1
Chain of SPIB (Q01892 whole entry): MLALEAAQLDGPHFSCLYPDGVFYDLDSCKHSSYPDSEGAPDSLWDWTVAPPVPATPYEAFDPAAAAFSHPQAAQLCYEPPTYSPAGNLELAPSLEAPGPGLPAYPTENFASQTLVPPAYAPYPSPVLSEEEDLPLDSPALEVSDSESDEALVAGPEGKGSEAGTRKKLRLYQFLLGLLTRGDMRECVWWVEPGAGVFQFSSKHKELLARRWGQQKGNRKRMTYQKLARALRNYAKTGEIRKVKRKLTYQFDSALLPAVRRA
The next assay addresses T6, ELK3 (Homo sapiens, UniProt P41970 1-407).
T6 sequence: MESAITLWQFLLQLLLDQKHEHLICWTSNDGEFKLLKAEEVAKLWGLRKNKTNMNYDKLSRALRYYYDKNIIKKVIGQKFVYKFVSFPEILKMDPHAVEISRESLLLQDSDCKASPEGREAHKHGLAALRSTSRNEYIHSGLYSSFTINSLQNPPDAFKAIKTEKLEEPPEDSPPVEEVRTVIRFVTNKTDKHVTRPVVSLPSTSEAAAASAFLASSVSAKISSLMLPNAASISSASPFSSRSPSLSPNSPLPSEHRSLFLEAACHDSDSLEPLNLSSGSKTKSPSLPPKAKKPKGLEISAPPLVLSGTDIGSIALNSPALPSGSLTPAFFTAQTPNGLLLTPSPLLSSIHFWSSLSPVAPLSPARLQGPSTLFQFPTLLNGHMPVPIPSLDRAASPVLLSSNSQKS
The method, boiled down: as §1

Chain of ELF1 (P32519 whole entry): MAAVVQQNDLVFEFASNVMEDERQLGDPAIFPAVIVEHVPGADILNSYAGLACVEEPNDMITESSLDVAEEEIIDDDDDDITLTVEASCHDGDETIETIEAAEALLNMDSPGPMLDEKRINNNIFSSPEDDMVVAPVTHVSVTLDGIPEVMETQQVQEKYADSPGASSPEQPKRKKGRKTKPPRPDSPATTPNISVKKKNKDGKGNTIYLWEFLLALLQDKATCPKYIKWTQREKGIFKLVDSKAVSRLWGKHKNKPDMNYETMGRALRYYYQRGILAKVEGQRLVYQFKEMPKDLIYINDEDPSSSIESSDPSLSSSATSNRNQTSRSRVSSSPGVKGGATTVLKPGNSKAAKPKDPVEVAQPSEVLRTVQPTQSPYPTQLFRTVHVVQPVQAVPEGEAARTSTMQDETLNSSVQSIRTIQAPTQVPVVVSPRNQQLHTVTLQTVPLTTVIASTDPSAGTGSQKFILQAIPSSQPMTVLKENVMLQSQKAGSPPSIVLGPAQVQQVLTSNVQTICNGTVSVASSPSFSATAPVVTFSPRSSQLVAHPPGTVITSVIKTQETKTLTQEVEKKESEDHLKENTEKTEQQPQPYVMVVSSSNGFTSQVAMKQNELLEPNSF

For CCCGAA, the binding signal was 1.44 fold enrichment (6-mer frequency, TF over GST control) with FLI1; 1.26 fold enrichment (6-mer frequency, TF over GST control) with ELK1; 1.51 fold enrichment (6-mer frequency, TF over GST control) with GABPA; 1.18 fold enrichment (6-mer frequency, TF over GST control) with ERG; 1.39 fold enrichment (6-mer frequency, TF over GST control) in the assay with ELF1; 1.3 fold enrichment (6-mer frequency, TF over GST control) with EHF. Also, the binding signal is 1.36 fold enrichment (6-mer frequency, TF over GST control) with SPI1; 1.27 fold enrichment (6-mer frequency, TF over GST control) in the assay with SPIB; 1.2 fold enrichment (6-mer frequency, TF over GST control) with ELK3.

As to AACCCC, the binding signal with FLI1 was 1.08 fold enrichment (6-mer frequency, TF over GST control); in the assay with ELK1, 1.17 fold enrichment (6-mer frequency, TF over GST control); with GABPA, 1.1 fold enrichment (6-mer frequency, TF over GST control); in the assay with ERG, 1.17 fold enrichment (6-mer frequency, TF over GST control); with ELF1 it was 1.16 fold enrichment (6-mer frequency, TF over GST control); with EHF, 1.21 fold enrichment (6-mer frequency, TF over GST control). The binding signal in the assay with SPI1 was 1.12 fold enrichment (6-mer frequency, TF over GST control); in the assay with SPIB it was 1.18 fold enrichment (6-mer frequency, TF over GST control); in the assay with ELK3, 1.14 fold enrichment (6-mer frequency, TF over GST control).

Turning to ATGAAC, the binding signal was 1.31 fold enrichment (6-mer frequency, TF over GST control) in the assay with FLI1; 1.28 fold enrichment (6-mer frequency, TF over GST control) with ELK1; 1.27 fold enrichment (6-mer frequency, TF over GST control) with GABPA; 1.19 fold enrichment (6-mer frequency, TF over GST control) with ERG; 1.27 fold enrichment (6-mer frequency, TF over GST control) with ELF1; 1.32 fold enrichment (6-mer frequency, TF over GST control) in the assay with EHF. The binding signal was 1.21 fold enrichment (6-mer frequency, TF over GST control) in the assay with SPI1; 1.27 fold enrichment (6-mer frequency, TF over GST control) in the assay with SPIB; 1.44 fold enrichment (6-mer frequency, TF over GST control) with ELK3.

Consider ACGATT, for which the binding signal in the assay with FLI1 was 1.44 fold enrichment (6-mer frequency, TF over GST control); in the assay with ELK1, 1.31 fold enrichment (6-mer frequency, TF over GST control); with GABPA, 1.29 fold enrichment (6-mer frequency, TF over GST control); with ERG, 1.34 fold enrichment (6-mer frequency, TF over GST control); in the assay with ELF1 it was 1.32 fold enrichment (6-mer frequency, TF over GST control); with EHF, 1.32 fold enrichment (6-mer frequency, TF over GST control). In addition, the binding signal with SPI1 is 1.31 fold enrichment (6-mer frequency, TF over GST control); with SPIB, 1.3 fold enrichment (6-mer frequency, TF over GST control); with ELK3, 1.38 fold enrichment (6-mer frequency, TF over GST control).

Consider TGCTCC, for which the binding signal was 1.53 fold enrichment (6-mer frequency, TF over GST control) in the assay with FLI1; 1.41 fold enrichment (6-mer frequency, TF over GST control) with ELK1; 1.45 fold enrichment (6-mer frequency, TF over GST control) with GABPA; 1.37 fold enrichment (6-mer frequency, TF over GST control) in the assay with ERG; 1.31 fold enrichment (6-mer frequency, TF over GST control) in the assay with ELF1; 1.46 fold enrichment (6-mer frequency, TF over GST control) in the assay with EHF. For the same sequence, the binding signal in the assay with SPI1 was 1.38 fold enrichment (6-mer frequency, TF over GST control); with SPIB, 1.41 fold enrichment (6-mer frequency, TF over GST control); in the assay with ELK3, 1.38 fold enrichment (6-mer frequency, TF over GST control).

With TAACAC, the binding signal with FLI1 is 1.26 fold enrichment (6-mer frequency, TF over GST control); with ELK1 it was 1.2 fold enrichment (6-mer frequency, TF over GST control); in the assay with GABPA, 1.24 fold enrichment (6-mer frequency, TF over GST control); in the assay with ERG, 1.19 fold enrichment (6-mer frequency, TF over GST control); with ELF1 it was 1.23 fold enrichment (6-mer frequency, TF over GST control); with EHF it was 1.21 fold enrichment (6-mer frequency, TF over GST control). Also, the binding signal is 1.18 fold enrichment (6-mer frequency, TF over GST control) with SPI1; 1.25 fold enrichment (6-mer frequency, TF over GST control) with SPIB; 1.15 fold enrichment (6-mer frequency, TF over GST control) with ELK3.

On to ATTTAA, for which the binding signal with FLI1 is 1.24 fold enrichment (6-mer frequency, TF over GST control); with ELK1 it was 1.12 fold enrichment (6-mer frequency, TF over GST control); with GABPA, 1.14 fold enrichment (6-mer frequency, TF over GST control); with ERG, 1.14 fold enrichment (6-mer frequency, TF over GST control); with ELF1, 1.22 fold enrichment (6-mer frequency, TF over GST control); with EHF, 1.2 fold enrichment (6-mer frequency, TF over GST control). Further, the binding signal is 1.16 fold enrichment (6-mer frequency, TF over GST control) in the assay with SPI1; 1.15 fold enrichment (6-mer frequency, TF over GST control) in the assay with SPIB; 1.28 fold enrichment (6-mer frequency, TF over GST control) with ELK3.

As to GTTATT, the binding signal with FLI1 is 1.16 fold enrichment (6-mer frequency, TF over GST control); with ELK1, 1.23 fold enrichment (6-mer frequency, TF over GST control); with GABPA it was 1.17 fold enrichment (6-mer frequency, TF over GST control); in the assay with ERG it was 1.15 fold enrichment (6-mer frequency, TF over GST control); with ELF1, 1.05 fold enrichment (6-mer frequency, TF over GST control); in the assay with EHF, 1.08 fold enrichment (6-mer frequency, TF over GST control). Also, the binding signal with SPI1 was 1.28 fold enrichment (6-mer frequency, TF over GST control); with SPIB, 1.09 fold enrichment (6-mer frequency, TF over GST control); with ELK3, 1.23 fold enrichment (6-mer frequency, TF over GST control).

Values taken from publication PMC7862700, “An all-to-all approach to the identification of sequence-specific readers for epigenetic DNA modifications on cytosine”.
